From PubChem BioAssay AID2429 (National Center for Advancing Translational Sciences (NCATS), 2010)
This is one part of the list. Activity calls are given as the source filed them. Calls follow the shape of the full dose curve.

These molecules were tested against 15-hydroxyprostaglandin dehydrogenase [NAD(+)] (Homo sapiens) (UniProt P15428) (assay: Confirmation qHTS Assay for Inhibitors of HPGD (15-Hydroxyprostaglandin Dehydrogenase)). Conditions: recombinant HPGD, NADH fluorescence, PGE2 substrate.
Sequence of 15-hydroxyprostaglandin dehydrogenase [NAD(+)] (Homo sapiens) (P15428 whole entry, looked up): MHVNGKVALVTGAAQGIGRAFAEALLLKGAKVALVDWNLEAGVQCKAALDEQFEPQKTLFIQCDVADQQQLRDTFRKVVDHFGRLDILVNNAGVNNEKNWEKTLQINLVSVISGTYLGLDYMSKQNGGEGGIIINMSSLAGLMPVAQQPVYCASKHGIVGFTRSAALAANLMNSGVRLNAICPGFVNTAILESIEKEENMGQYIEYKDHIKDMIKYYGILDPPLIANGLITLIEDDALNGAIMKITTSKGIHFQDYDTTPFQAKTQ
Excerpt: Assay Overview: Human 15-Hydroxyprostaglandin dehydrogenase (HPGD) catalyzes the inactivation of prostaglandin E2, and plays a major role in cancer biology by antagonizing the oncogenic potential of cyclooxygenase type 2 (COX2). Assays are available, based on absorbance/fluorescence increase of NADH with the substrate 15-OH prostaglandin E2. Inhibition of HPGD activity was screened by utilizing prostaglandin as an electron donor and NAD+ as an electron acceptor/cofactor. An increase in the fluorescence intensity due to conversion of NAD+ to NADH was used to measure the enzyme activity. This assay is a confirmation screen of primary qHTS protocol (See AID 894). References 1. Myung SJ, Rerko RM, Yan M, Platzer P, Guda K, Dotson A, Lawrence E, Dannenberg AJ, Lovgren AK, Luo G, Pretlow TP, Newman RA, Willis J, Dawson D, Markowitz SD. 15-Hydroxyprostaglandin dehydrogenase is an in vivo suppressor of colon tumorigenesis. Proc Natl Acad Sci U S A. 2006 Aug 8;103(32):12098-102. 2. Yan M, Rerko RM, Platzer P, Dawson D, Willis J, Tong M, Lawrence E, Lutterbaugh J, Lu S, Willson JK, Luo G, Hensold J, Tai HH, Wilson K, Markowitz SD. 15-Hydroxyprostaglandin dehydrogenase, a COX-2 oncogene antagonist, is a TGF-beta-induced suppressor of human gastrointestinal cancers. Proc Natl Acad Sci U S A. 2004 Dec 14;101(50):17468-73. 3. Yang L, Amann JM, Kikuchi T, Porta R, Guix M, Gonzalez A, Park KH, Billheimer D, Arteaga CL, Tai HH, Dubois R, Carbone DP, Johnson DH. Inhibition of Epidermal Growth Factor Receptor Signaling Elevates 15-Hydroxyprostaglandin Dehydrogenase in Non-Small-Cell Lung Cancer. Cancer Res. 2007 Jun 15;67(12):5587-5593. NIH Chemical Genomics Center [NCGC] Structural Genomics Consortium [SGC]
Buffer: 50 mM Tris-HCl, 0.01% Tween 20, pH 8. Enzyme Buffer: 50 mM Tris-HCl, 0.5 mM NAD+ and 0.01% Tween 20, pH 8. Reagents/Controls: Buffer in columns 3 and 4 as negative control (no enzyme). Substrate/cofactor solution: 1 mM NAD+ and 30 uM prostaglandin (Sigma, prostaglandin E2, # P5640) final concentrations dispensed throughout the plate. Enzyme: 20 nM HPGD final concentration in columns 1, 2, 5-48. Column 1 and 2 is neutral (100% activity). A titration of control inhibitor GW5074 (G6416 Sigma-Aldrich, St. Louis, MO) top concentration 10 mM in DMSO, then 1:2 dilution for a total of 16 concentrations in duplicate) was pin-transferred into column 2. Assay Steps: Three uL of enzyme were dispensed to 1536-well Greiner black solid bottom plates. Compounds and control inhibitor (23 nL) were transferred via Kalypsys PinTool. The plates were incubated for 15 min at room temperature, and then 1 uL of substrate/cofactor solution was added to start the reaction. The plates were immediately transferred to and read 5 times every 30 seconds on ViewLux High-throughput CCD imager (Perkin-Elmer) using 360 nm excitation and 450 nm emission fluorescence protocol. The fluorescence intensity difference between the last and the first time points was used to compute reaction progress.

Potency, active:
CC1CCN(C(=O)c2ccc(CSc3ccc(Cl)cc3)cc2)CC1 0.631 µM
Cc1ccnc(-n2sc3ccccc3c2=O)n1 3.16 µM
CN(c1ccc(C(=O)N2CCc3ccccc3C2)cc1)S(C)(=O)=O 14.1 µM
O=C(c1ccc(CSc2ccccc2)cc1)N1CCCCCC1 0.224 µM
CC1CCN(C(=O)c2cc3nc(C4CC4)cc(C(F)(F)F)n3n2)CC1 3.98 µM
